# According to PubChem BioAssay AID1671448 (Corson Lab, School of Medicine, Indiana University, 2021):
# In all, about 20,000 compounds went through this assay and about 660 (3.3%) were called active.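 The calls were made as follows: active = enzyme reaction rate more than 3 SD below the solvent-only control wells on the same plate; inactive = the rest.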 The list comes from a sample in which actives are over-represented; it also holds similar structures and randomly drawn compounds.
# Target: Ferrochelatase, mitochondrial (Homo sapiens) (UniProt P22830)
# Assay: FECH heme synthesis enzyme blockers – biochemical, purified FECH, Ni-mesoporphyrin absorbance, primary screen (AID 1671448)
# Settings: Ni-mesoporphyrin absorbance 550 nm, screened at 10 µM (by protocol)
# Ferrochelatase, mitochondrial (Homo sapiens), sequence (P22830 whole entry, looked up): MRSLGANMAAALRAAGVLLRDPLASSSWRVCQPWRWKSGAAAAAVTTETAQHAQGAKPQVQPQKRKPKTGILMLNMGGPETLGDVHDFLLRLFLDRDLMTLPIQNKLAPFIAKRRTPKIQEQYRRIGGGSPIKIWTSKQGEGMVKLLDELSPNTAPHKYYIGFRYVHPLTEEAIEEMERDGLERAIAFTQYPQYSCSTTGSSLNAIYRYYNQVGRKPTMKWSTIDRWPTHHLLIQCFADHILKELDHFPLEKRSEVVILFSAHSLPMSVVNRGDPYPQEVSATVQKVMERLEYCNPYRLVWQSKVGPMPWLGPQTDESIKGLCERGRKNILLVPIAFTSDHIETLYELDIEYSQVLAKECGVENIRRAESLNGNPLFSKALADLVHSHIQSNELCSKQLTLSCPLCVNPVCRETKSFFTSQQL
row,SMILES,outcome
1,c1ccc(-c2ccc(-c3nccn3CCN3CCOCC3)s2)cc1,inactive
2,COc1ccc(C(=O)N2CCc3[nH]nc(-c4ccc(F)c(F)c4)c3C2)c(O)c1,inactive
3,Cc1ccccc1S(=O)(=O)N1CCN(Cc2nc3cccnc3n2-c2ccccc2)CC1,inactive
4,O=C(O)c1cccnc1CN1CCN(Cc2ccc3c(c2)OCO3)CC1,inactive
5,CCOC(=O)Cn1c(=O)n(-c2ccc(C)c(C)c2)c2nc(-c3ccccc3C)nc(C(N)=O)c21,inactive
6,CCc1c(C)nc2ncnn2c1Sc1ccc(NC(=O)c2cc(OC)cc(OC)c2)cc1,active
7,CCc1cc(Sc2ccccc2NC(=O)Cc2ccccc2)n2nc(C)nc2n1,inactive
8,CCc1c(C)nc2ncnn2c1Sc1ccc(NC(=O)Cc2cccs2)cc1,inactive
9,CCOc1ccc(N2CC(NC(=O)CC)CC2=O)cc1 (configuration not stated),inactive
10,CCc1c(C)nc2ncnn2c1Sc1ccc(NS(=O)(=O)c2cc(OC)ccc2OC)cc1,inactive
11,Cc1ccc(CSc2ncc(Cl)c(C(=O)Nc3ccc(S(N)(=O)=O)cc3)n2)cc1,inactive
12,CCOCCCNC(=O)C1CCN(c2ccc(-c3ccc(C)cc3)nn2)CC1,inactive
13,OCc1csc(N2CCC(CO)(Cc3ccccc3Cl)CC2)n1,inactive
14,O=C1CN(Cc2c(F)cccc2Cl)S(=O)(=O)c2ccccc2N1Cc1ccccc1,inactive
15,CC(C)(C)CNC(=O)c1[nH]cnc1C(=O)NCC1CC1,inactive
16,CC(Cc1ccc2c(c1)OCO2)CN1CCC(NS(C)(=O)=O)CC1 (configuration not stated),inactive
17,COc1ccc(OC)c(S(=O)(=O)Nc2ccc(Sc3c(C)c(C)nc4ncnn34)cc2)c1,inactive
18,Cc1ccnc(C(NC(=O)c2ccccc2-n2cncn2)C2CC2)c1 (configuration not stated),inactive
19,CCN(CC)Cc1cnc2c(C(=O)Nc3cccc4cc(C)oc34)cnn2c1,inactive
20,CCC1=C(c2ccc(OC)cc2)S(=O)(=O)N(CC(=O)NCc2ccc(OC(C)C)cc2)C1=O,inactive
21,Cc1c(F)cccc1NC(=O)CNC(c1ccccn1)C(F)(F)F (configuration not stated),inactive
22,COc1nc2c(cc1CNC(=O)c1ccncc1F)C(=O)N(C1CCCC1)C2,inactive
23,CCOc1ccc(-c2nc(CSc3nc4c(c(=O)[nH]3)CCCC4)c(C)o2)cc1OC,inactive
24,CCc1cccc(NS(=O)(=O)c2ccc3c(c2)CCN3C(=O)CCC(=O)N2CCOCC2)c1,inactive
25,Cc1cccc(NCc2cc(=O)n3[nH]c(-c4ccc(C(C)(C)C)cc4)nc3n2)c1,inactive

row,SMILES,outcome
1,CN1CCN(Cc2ccc(-n3cccn3)cc2)CC1C(=O)O (configuration not stated),inactive
2,CCCSc1ncc(CN2CCC3(CCC(=O)N(C)CC3)CC2)cn1,inactive
3,CCOC(=O)CCc1c(C)nc2nc(CNc3ccccc3F)[nH]n2c1=O,active
4,O=S(=O)(NCCCc1nc2ccccc2o1)NCc1ccccc1,inactive
5,CCN(CC)Cc1cnc2c(C(=O)N3CCC(Cn4cccn4)CC3)cnn2c1,active
6,CCOc1ccc(CCNC(=O)CN2C(=O)C=C(CC(=O)OC)Nc3ccccc32)cc1OCC,inactive
7,CCc1nc2nc(C)[nH]n2c(=O)c1NC(=O)Nc1cccc(C(F)(F)F)c1,inactive
8,CCc1cc(Sc2ccccc2NC(=O)c2ccc(Br)cc2)n2nc(C)nc2n1,inactive
9,CCCNC(=O)NCC1CCCN(Cc2ccco2)C1 (configuration not stated),inactive
10,COc1ccc(N2C(=O)CCS2(=O)=O)cc1S(=O)(=O)Nc1cc(Cl)ccc1C,inactive
11,Cn1c(=O)n(CC(=O)N2CCOCC2)c(=O)c2cnc(-c3ccccc3)nc21,active
12,CC(C)CNc1nc(Nc2ccc(Cl)cc2)c2cnn(-c3ccccc3)c2n1,inactive
13,CCCOc1cccc(-c2c(Nc3ccccc3)oc3c2c(=O)n(C)c(=O)n3C)c1,inactive
14,Cc1cccc(-c2nc3nc(CN(C)Cc4ccccc4)cc(=O)n3[nH]2)c1,active
15,O=C(c1ccncc1)N1CC[C@@H](c2ccc3ccccc3c2)[C@H](O)C1,inactive
16,O=S(=O)(NCCn1c(-c2ccccc2)nc2cccnc21)c1ccc(Br)cc1,active
17,COc1ccc(OC)c(Nc2nc(N(C)C)nc3c2cnn3-c2ccccc2)c1,inactive
18,COCCNC(=O)C1(C)Cn2c(cc3ccsc32)C(=O)N1c1ccc(OC)cc1 (configuration not stated),inactive
19,CC(C)CN1CCOC(CCNC(=O)c2cncs2)C1 (configuration not stated),inactive
20,O=C(O)CC1CNCCN(C(=O)c2cccc(Oc3ccccc3)c2)C1 (configuration not stated),inactive
21,Cc1cc(C)n2nc(CN(C(=O)c3ccco3)c3ccc(Cl)cc3)nc2n1,inactive
22,Cc1ccc(C)c(N2C(=O)N(Cc3cc(F)cc(F)c3)c3ccccc3S2(=O)=O)c1,active
23,Cc1cc(C)cc(Nc2nc(N3CCOCC3)nc3c2cnn3-c2ccccc2)c1,inactive
24,CCOc1ccc(S(=O)(=O)NCCn2c(-c3ccccc3)nc3cccnc32)cc1,inactive
25,CCn1cc(CN2CCN(C)C3(CCN(C(=O)c4ccco4)CC3)C2)cn1,inactive

row,SMILES,outcome
1,CCC(=O)Nc1ccccc1-c1nnc(SC(CC)C(=O)Nc2ccc(OC)cc2)[nH]c1=O (configuration not stated),inactive
2,CCc1ccc(S(=O)(=O)N2CCN(Cc3nc4cccnc4n3-c3ccccc3)CC2)cc1,inactive
3,CCOC(=O)N1CCC(NCc2ccccc2-n2ccnc2C)CC1,inactive
4,COc1ccc(NC2=NC(C(=O)Nc3cc(OC)ccc3OC)CC(=O)N2)cc1 (configuration not stated),inactive
5,CC(=O)Nc1ccc(S(=O)(=O)N2CCN(Cc3nc4cccnc4n3-c3ccc(C)cc3)CC2)cc1,active
6,CC(C)CCNC(=O)c1nc[nH]c1C(=O)NCC(C)(C)C,inactive
7,Cc1ccc(C2=CC(c3c(F)cccc3Cl)n3nc(NC(=O)c4ccco4)nc3N2)cc1 (configuration not stated),inactive
8,O=C(CN1CCN(Cc2ccccc2Cl)S1(=O)=O)Nc1ccc2c(c1)OCCO2,inactive
9,Cc1ccccc1C(C(=O)N1CCCOCC1)N(C)C (configuration not stated),inactive
10,OCCCc1nc2ccccc2n1-c1ccc2[nH]ccc2c1,inactive
11,Cc1ccc(C2=CC(c3ccc(F)cc3)n3nc(NC(=O)CC(C)C)nc3N2)cc1 (configuration not stated),inactive
12,CC(C)c1nc(CN(C)C(=O)c2cnn3ccn(C)c23)cs1,inactive
13,O=C(NC(Cn1cccn1)c1ccccc1)c1cc2n(n1)CCNC2 (configuration not stated),inactive
14,CCCc1c(C)nc2ncnn2c1Sc1ccccc1NC(=O)c1cccs1,inactive
15,O=C(NCc1ccccc1)c1nc(N2CCOCC2)c2oc3ccccc3c2n1,inactive
16,Cc1cc(F)cc(-c2c(-c3ccccc3)ncn2CCN2CCC(O)CC2)c1,active
17,Nc1nc2c(c(-c3cccnc3)n1)CN(C(=O)c1cc(F)c(F)c(F)c1)C2,inactive
18,O=C(NCc1ccccc1)c1nc[nH]c1C(=O)NCc1cccc(C(F)(F)F)c1,active
19,CCc1cc(Sc2ccccc2NC(=O)c2cccc(Cl)c2)n2nc(C)nc2n1,active
20,O=C(Nc1nc2n(n1)C(c1ccc(Cl)cc1)C=C(c1ccc(Cl)cc1)N2)c1ccccc1 (configuration not stated),inactive
21,CNCc1cc(-c2ccc(C)c3ncccc23)ccc1OC,inactive
22,CC(=O)N1CCN(Cc2nc3c(C)c(C)ccc3[nH]2)CC1,inactive
23,CCc1ccc(CNC(=O)Cn2c(=O)c3cnc(-c4ccccc4)nc3n(C)c2=O)cc1,inactive
24,CCOC(=O)c1cccc(Nc2cc(-c3ccc(C)cc3)nc(C)n2)c1,inactive
25,O=C(Nc1nc2n(n1)C(c1ccc(F)cc1)C=C(c1ccc(Cl)cc1)N2)c1cccnc1 (configuration not stated),inactive

row,SMILES,outcome
1,COc1cccc(C(=O)N(Cc2nc3nc(C)cc(C)n3n2)c2ccccc2)c1,inactive
2,O=C1CC(c2cccnc2)c2cnn(CC3CC3)c2N1 (configuration not stated),inactive
3,Cc1ccc(-n2c(=O)n(C)c3c(C(N)=O)nc(-c4ccc(Cl)cc4)nc32)cc1C,inactive
4,Cc1ccc(S(=O)(=O)N2CCN(c3cc(-c4ccc(F)cc4)ncn3)CC2)cc1C,inactive
5,NC(=O)c1cccc(CC2CCN(C(=O)CCc3cn4ccccc4n3)C2)c1 (configuration not stated),inactive
6,COc1ccc(CNC(=O)CN2c3ccc(C(C)C)cc3-c3ccccc3S2(=O)=O)cc1,active
7,Cc1cc2cc(C(=O)NCCSCc3nc[nH]c3C)ccc2o1,inactive
8,CCCc1cc(Sc2ccc(NC(=O)Nc3cccc(F)c3)cc2)n2ncnc2n1,inactive
9,Cc1nnnn1CCCN1CCC(Cc2cccc(C(=O)O)c2)CC1,inactive
10,CCc1c(C)nc2ncnn2c1Sc1ccc(NC(=O)CC(C)C)cc1,inactive
11,COc1ccccc1CNc1nc2nc(CNc3ccc(F)cc3)cc(=O)n2[nH]1,inactive
12,Cc1cc(C)cc(CCC(=O)NC(C)c2n[nH]c(C)n2)c1 (configuration not stated),inactive
13,Cc1ccsc1CN(CCO)C(=O)c1ccc2c(c1)CCCO2,inactive
14,O=C(Nc1nc2n(n1)C(c1ccccc1)C=C(c1ccc(Cl)cc1)N2)c1ccc(F)cc1 (configuration not stated),inactive
15,Cc1ccc(Cn2c(CCNC(=O)Nc3cc(C)ccc3C)nc3cccnc32)cc1,inactive
16,CC(C(=O)NCCc1ccc(S(N)(=O)=O)cc1)N1C(=O)CC(C)(C)Sc2ccccc21 (configuration not stated),inactive
17,CCn1ccc(-c2n[nH]c(=O)n2Cc2ccccc2F)n1,inactive
18,Cc1ccc(C(=O)Nc2nc3n(n2)C(c2ccccc2)C=C(c2ccc(Cl)cc2)N3)cc1 (configuration not stated),inactive
19,c1ccc(C2CCN(CCn3ccnc3C3CC3)C2)cc1 (configuration not stated),inactive
20,Cc1ccsc1CN(C)C(=O)c1ccc(-c2ncn[nH]2)cc1,inactive
21,Cc1cccc(CNC(=O)N2CCN(Cc3nc4cccnc4n3-c3ccc(F)cc3)CC2)c1,inactive
22,CCc1ccc(S(=O)(=O)Nc2ccc(Sc3c(CC)c(C)nc4ncnn34)cc2)cc1,active
23,Cc1ccc(OCC(=O)Nc2cc(C)nn2-c2ncnc3c2cnn3-c2cccc(C)c2C)cc1,inactive
24,CC(C)c1nccn1Cc1nc2ccccc2c(=O)[nH]1,inactive
25,Cc1ccc(-c2ccnc(NCc3cnn4ccccc34)n2)c(C)n1,inactive

row,SMILES,outcome
1,Cc1ccc(C2=CC(c3ccc(C)cc3)n3nc(NC(=O)c4ccco4)nc3N2)cc1 (configuration not stated),active
2,CCCS(=O)(=O)N1CCC(n2c(C(F)(F)F)nc3cccnc32)CC1,inactive
3,CCN(CC)CCNc1nc(Nc2cccc(C)c2)c2cnn(-c3ccccc3)c2n1,inactive
4,CN(C)c1ccc(CNC(=O)c2nc(N3CCCC3)c3oc4ccccc4c3n2)cc1,inactive
5,Cc1noc(C)c1S(=O)(=O)N1CC(c2cccnc2)C1,inactive
6,Fc1ccc(-c2cc(CNc3nccc(C4CCCC4)n3)no2)cc1,inactive
7,O=C(CSc1nc(-c2ccco2)nc2cc(=O)[nH]n12)NCCCc1ccccc1,inactive
8,Cc1ccc(C2=CC(c3ccc(F)cc3)n3nc(NC(=O)c4cccs4)nc3N2)cc1 (configuration not stated),inactive
9,O=C1CN(S(=O)(=O)c2cc(C(=O)N3CCCC3)cs2)c2ccccc2N1,inactive
10,CCC1(CC)CN(C(=O)c2nnc(COC)o2)CCO1,inactive
11,C=CCn1c(=O)c2cnc(-c3ccc(OC)cc3)nc2n(C)c1=O,inactive
12,COc1ccc(N2CCCS2(=O)=O)cc1NC(=O)COc1ccc(C)cc1,inactive
13,Cc1nc(C(C)C)sc1CNC(=O)c1cn(CC2CCCNC2)nn1 (configuration not stated),inactive
14,COc1cccc(Cn2c(CNS(=O)(=O)c3cccc(Cl)c3)nc3cccnc32)c1,inactive
15,COc1ccc(CNc2nc3nc(CNc4ccc(Br)cc4)cc(=O)n3[nH]2)cc1,inactive
16,COc1ccc(N2C(=O)CCS2(=O)=O)cc1S(=O)(=O)Nc1ccc(C(C)C)cc1,inactive
17,C=CCn1c(=O)c2cnc(-c3ccc(Cl)cc3)nc2n(C)c1=O,active
18,CCc1ccc(NC(=O)CN2CCN(Cc3cccc(C)c3)S2(=O)=O)cc1,active
19,CCCn1ccnc1C1CC(=O)Nc2c1c(C(C)C)nn2-c1ccccc1 (configuration not stated),inactive
20,Cc1cccc(CN2CCCN(CC(=O)NCc3ccc(Cl)cc3)S2(=O)=O)c1,inactive
21,CCC(C)N(Cc1ccsc1)C(=O)c1cn2c(n1)CNCC2 (configuration not stated),inactive
22,COc1ccc(CNC(=O)N2CCN(c3cc(-c4ccc(OC)cc4)ncn3)CC2)cc1,inactive
